Nrf2 inh: inhibitors of Nrf2 signaling; A549 ARE-Fluc reporter, luciferase luminescence, 18-24 h; Potency, µM (top dose mostly 46 µM), most hits filed as inhibitors; 360,000 compounds, 2.1% hits; further: nearly all actives have a fitted effect of over 60% in size
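Quantitative HTS in A549 cells stably bearing an antioxidant response element-firefly luciferase construct. Inhibition of Nrf2-driven transcription was scored by luminescence after 18-24 h of compound exposure at 37 °C.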
TGFb inhibitor: blocks TGF-b signaling; Potency, µM (top dose mostly 46.1 µM), most hits filed as inhibitors; AID 588855; HepG2 CAGA-GFP TGF-b/SMAD3 reporter, GFP fluorescence, 18 h; TGF-beta stimulated, 500 pg/mL final; 410,000 compounds, 1.2% hits; further: nearly all actives have a fitted effect of over 65% in size
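GFP signal (ex488/em500-530) from TGF-beta-stimulated HEPG2 CAGA-GFP cells, 500 pg/mL final, 18 h at 37 degrees C in DMEM plus 1% FBS, normalized to unstimulated and DMSO-stimulated controls.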
ATXN2 expr inh: ATXN2 expression inhibition; HEK-293 ATXN2-luciferase reporter, luminescence, 24 h; Potency, µM (doses to about 57 µM), most hits filed as inhibitors; 360,000 compounds, 0.72% hits; AID 1745845; further: nearly all actives have a fitted effect of over 55% in size
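qHTS (up to 57 uM final) was run with 24 h compound exposure of reporter cells at 37 °C. Each well was multiplexed: SteadyGlo luminescence measured ATXN2-luciferase expression after a fluorogenic Gly-Phe-AFC viability readout (25 uM final).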
ATXN viability: cell viability loss in ATXN counter-screen. Potency, µM (top dose mostly 56.7 µM), actives largely listed as cytotoxic. 400,000 compounds, 0.49% hits. S2 cells (HEK-293 line with an ATXN2-luciferase reporter) viability, CellTiter-Fluor protease fluorescence, 24 h; further: nearly all actives have a fitted effect of over 40% in size
HepG2 viability: HepG2 cytotoxicity, counter-screen for TGF-b inhibitors; HepG2 CAGA-GFP viability, ATP luminescence, 18 h; Potency, µM (highest dose often 46.1 µM), hits mostly cytotoxic; 410,000 compounds, 0.76% hits
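HepG2 CAGA-GFP cells (1000/well, DMEM with 1% FBS) received compound, then TGF-beta at 500 pg/mL final, and were incubated 18 hours at 37 degrees C. Viability was read by CellTiter-Glo luminescence. Media-only wells were set as complete cell-killing and DMSO as no toxicity.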
A549 viability: kills or reduces viability of A549 cells in Nrf2 counter-screen. AID 504648. Potency, µM (highest dose often 46 µM), hits mostly inhibitors. 390,000 compounds, 0.16% hits. A549 ARE-Fluc cells, CellTiter-Fluor viability, 18-24 h
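A549 ARE-Fluc cells in 5% FBS OPTI-MEM, 5000 cells/well, rested 2 h then exposed to compounds in concentration-response for 18-24 h at 37 °C. Viability by CellTiter-Fluor fluorescence (Ex 405/Em 525) after 30 min; luciferase luminescence (BugLite, 15 min, RT) read afterwards.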
Numbers stand for hits; . = inactive; ? = inconclusive; / = not tested or not shown; [ ] = dose if it differs, or a comment. This is a sample that favours compounds with a hit; in the whole collection about 3.8% have one here. The call rests on the fitted dose curve; in most records, active means well fitted curve in the direction sought with a large enough effect; inconclusive means small, poorly fitted or top-dose-only effect, or another doubt; inactive means no such curve, though single readings can be large; an effect the other way counts as inactive or inconclusive.

SMILES | Nrf2 inh | TGFb inhibitor | ATXN2 expr inh | ATXN viability | HepG2 viability | A549 viability
CCCCCCCCCn1c2c(c(=N)c3c1CCC3)CCCC2 | . | 6.31µM | ? | ? | . | ?
Oc1ccc(N=Cc2ccc(-c3cccs3)s2)cc1 | . | 11µM | ? | . | 7.9µM | .
CCOC(=O)N/N=C/c1cn(CCCOc2ccccc2)c2ccccc12 | . | . | . | . | . | .
CS(=O)(=O)N1CCC(Oc2cccc(C(=O)NCCCC3CCCC3)c2)CC1 | 26µM | ? | ? | . | . | .
COc1ccc(-c2nc3c(C(=O)NCCN(C)C)cccc3c3ccccc23)cc1 | . | . | . | ? | 17.8µM | ?
Cc1cc(C)nc(SCC(=O)Nc2cccc(S(=O)(=O)N(C)C)c2)n1 | 18µM | . | . | . | . | .
N=c1c2c(-c3ccccc3)c(-c3ccccc3)n(Cc3ccco3)c2ncn1Cc1ccccc1 | . | . | . | . | . | .
O=C(O)c1ccc(S(=O)(=O)/N=C2\C=C(Nc3ccccc3F)C(=O)c3ccccc32)cc1 | . | 3.2µM | 7.9µM | 7.9µM | 4.5µM | .
COc1cc(CN2CCC3(CCC(CNC(=O)c4ccco4)O3)CC2)cc(OC)c1 (centres undefined) | / | / | / | . | / | /
CSc1ccc(CCNc2ncnc3onc(C)c23)cc1 | 7.3µM | . | ? | . | . | .
O=C1[C@@H]2Cc3c([nH]c4ccccc34)C(c3ccccc3)N2C(=O)CN1C1CCN(Cc2ccccc2)CC1 (some centres undefined) | . | ? | ? | ? | . | ?
CCCCc1c(C)c(C#N)c2nc3ccccc3n2c1NCCN(C)C | 6.5µM | . | . | . | . | 6.5µM
COc1ccc(NC(=O)CN(C)C(=O)C2CCCO2)cc1 (centres undefined) | . | . | . | . | . | .
Cc1ccc(C)c(CN2C(=O)c3ccccc3S(=O)c3ccc(C(=O)NCc4ccco4)cc32)c1 (centres undefined) | ? | . | . | . | . | .
Cc1ccnc(NS(=O)(=O)c2ccc(NC(=O)C(C)(C)Oc3ccc(Cl)cc3)cc2)n1 | . | . | . | . | . | .
Cc1cccc(NC(=O)C2CCN(S(=O)(=O)c3ccc4c(c3)NC(=O)CO4)CC2)c1C | . | . | . | . | . | .
Cc1cnc(NC(=O)c2nn(C)cc2[N+](=O)[O-])s1 | ? | ? | . | . | . | .
CCOC(=O)c1c(NC(N)=O)sc(C)c1C | . | . | . | . | . | .
CCN(CC)CCCNC(=O)c1cc(-c2ccc(Cl)c(Cl)c2)on1 | . | ? | ? | ? | 16µM | .
Cn1c(N)c(C(=O)COC(=O)C2(c3ccc(F)cc3)CCCC2)c(=O)n(C)c1=O | ? | . | . | . | . | .
CCCN1C=CC(=C2C(=O)c3ccccc3C2=O)C=C1 | 3.3µM | . | ? | ? | 7.1µM | .
O=C(CCN1CCOCC1)c1ccc(N2CCCCC2)cc1 | . | 14µM | ? | ? | . | .
c1ccc(Cc2nnc3sc(-c4ccccn4)nn23)cc1 | / | . | . | . | . | ?
O=C(CN1C(=O)c2ccccc2S1(=O)=O)c1ccc(Cl)cc1Cl | 11.6µM | . | 2µM | . | . | .
Cc1cc(OCC(=O)Nc2ccc(Br)cc2)cc2c1C(=O)CC(C)(C)O2 | . | ? | 13µM | . | . | .
SMILES | Nrf2 inh | TGFb inhibitor | ATXN2 expr inh | ATXN viability | HepG2 viability | A549 viability
O=C(N/N=C/c1cc(Br)ccc1O)c1ccncc1 | . | ? | 2.8µM | . | . | .
CCC(=O)C1=C(c2ccc(OC)c(OC)c2)N(C(=O)CC)n2c(CC)nnc2S1 | 23µM | ? | / | / | . | .
CC1=C(C(N)=O)C(c2cccs2)n2nc(-c3cccc(Cl)c3)nc2N1 (centres undefined) | 13µM | . | . | . | . | .
Cc1cccc(C(=O)Nc2sc3c(c2C(=O)O)CCCC3)c1 | ? | . | . | ? | . | ?
CCCC1=Nc2cc(C(=O)NC3CCCC3)ccc2Sc2ccc(C)cc21 | ? | 0.79µM | / | / | . | .
CCc1cccc(C)c1Nc1c(-c2ccc(N(C)C)cc2)nc2cnccn12 | .[9.27 µM] | 16µM | ? | ? | 16µM | .
CCOC(=O)N1CCN(C(=O)c2ccc(SC)cc2OC)CC1 | 12µM | . | / | . | . | .
COCCNC(=O)C1(C)CCN(C(=O)/C=C/c2ccccc2)C1 (centres undefined) | / | . | . | . | . | /
O=c1[nH]cnc2n[nH]nc12 | / | . | / | / | . | /
CCCNS(=O)(=O)c1ccc(CCC(=O)Nc2cc(Cl)ccc2Oc2ccccc2)cc1 | 16µM | . | . | ? | . | ?
COc1ccc(-c2ccc([C@H]3[C@@H]4C=CCC[C@@]4(C)C(=O)N3Cc3ccccc3)c(F)c2)cc1OC | 21µM | ? | . | ? | . | .
Cc1cccc(-c2nnc(SCC(=O)c3ccc(O)cc3O)n2C)c1 | . | . | . | ? | . | .
Cc1ccccc1NC(=O)CSc1nc(-c2ccco2)nc2cc(=O)[nH]n12 | . | . | . | . | . | .
Nc1c(C(=O)Nc2ccc(F)c(F)c2)sc2nc(-c3ccncc3)ccc12 | . | . | . | . | . | .
CCOC(=O)c1sc2ccccc2c1S(=O)(=O)N1CCN(c2cccc(C)c2C)CC1 | . | . | . | . | . | .
COc1cc(N)ccc1Nc1c2ccccc2nc2ccccc12 | / | ? | ? | / | . | /
N=c1c2c(-c3ccccc3)c(-c3ccccc3)n(Cc3ccccc3)c2ncn1CCO | ? | ? | ? | 8.91µM | . | ?
COc1ccc(C(=O)/C(=C/O)N=Nc2ccc(F)cc2)cc1 | . | ? | ? | 22.4µM | . | .
O=C(C[C@H]1C[C@H](C(=O)N2CCCCC2)[C@@]2(CCc3ccccc3)c3[nH]c4cc(-c5ccco5)ccc4c3CCN2C1=O)NCCN1CCOCC1 | . | ? | ? | / | . | .
CCN(CC)CCOc1ccc2c(c1)C(=NO)c1cc(OCCN(CC)CC)ccc1-2 | ? | 11µM | 11µM | 8.9µM | . | 8.2µM
COc1cccc(CNC(=O)c2ccc(-c3nc(CSc4ccccc4)c(C)o3)cc2)c1 | . | . | . | . | . | .
